Structures are written as SMILES. This is part of a sample that, as a whole, favours compounds with a hit. Of some 83,000 tested, about 20% had one in any assay.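 Cell lines were cultured in 96-well plates, exposed to a single compound concentration, and assessed for percent growth 48 hours later.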 Unmarked numbers belong to inactive results. The source made the active and inactive calls. How the source made its calls: active means growth percent below 10; inactive means the rest.

The values below come from PubChem BioAssay (NCI).

This experiment has as its system HL-60(TB) leukemia. The experiment can be described thus: NCI-60 one-dose screen, 48 h (100 = growth as untreated, 0 = no growth, -100 = all killed). Conditions: 10 µM unless noted.
As to `COC1=C(OC)C(=O)C(CCCCCCCCCC[P+](c2ccccc2)(c2ccccc2)c2ccccc2)=C(C)C1=O`, the growth is -55.9% (active). Then `COc1ccccc1C1OC2=Nc3cc(C)c(C)cc3NC2C1=O` (stereo not given), with 102%. For `FC(F)(F)c1ccc2c(c1)N(CCCN1CCN(C3CC3)CC1)c1ccccc1S2`, the growth was 25.6%. Then `Cc1nn(-c2ccccc2)c(Oc2ccccn2)c1-c1nc2ccccc2s1`, with 85.3%.

For `CCN(CC)CCCNc1ccc(Nc2ccc(OC)cc2)cc1`, the growth was -48.7% (active).

`CC(=O)Nc1nc(C)c(C(=O)NNS(=O)(=O)c2ccccc2)s1`: the growth is 174%. Then `CC(C)(C)CC(C)(C)c1ccc(OCCOCC[N+](C)(C)CC(=O)[O-])cc1`, with 96.1%. As for `COC(=O)c1cc(-c2ccc(OC)cc2)[nH]c1N/N=C/c1c(Cl)cccc1Cl`, the growth was -44.9% (active). Then `CC(O)Cn1cnc2c1c(=O)n(C)c(=O)n2C` (stereo not given), with 97.1%; and `CN1C(=O)N(C)C2Nn3c(s/c(=C\c4ccc(C(F)(F)F)cc4)c3=O)=NC21` (stereo not given), with 98.9%. Then `CN(C)CCCOc1ccccc1NC1=C(Cl)C(=O)C(Nc2ccccc2OCCCN(C)C)=C(Cl)C1=O`, with -33.1% (active). For `O=C1Nc2ccccc2SC1c1ccccc1Cl` (stereo not given), the growth was 71%. Regarding `FC(F)(F)c1cc(CNc2ncc(Br)c(Cl)n2)cc(C(F)(F)F)c1`, the growth was 101%. Then `COc1ccc(-c2cc(-c3cn(-c4cccc(Cl)c4)nc3-c3ccc(OC)cc3)[nH]c(=S)n2)cc1`, with 60.4%; and `COc1ccc(C2NCCc3c2[nH]c2ccccc32)cc1CN1CCN(c2ccc(F)cc2)CC1` (stereo not given), with 24.7%.
